Data taken from PubChem BioAssay (NCATS).
Where “and” joins values, the source holds several entries; their conditions need not be identical. Equal entries are not always repeated. Records with an inconclusive call do not appear. Calls of active or inactive are those of the source. Calls follow the shape of the dose curve; as a rule, active = well fitted curve in the direction sought with a large enough effect; inconclusive = small, poorly fitted or top-dose-only effect, or another doubt; inactive = no such curve, though single readings can be large; an effect the other way counts as inactive or inconclusive.

Assays:
[1] = Primary qHTS for inhibitors of nuclear receptor binding SET domain protein 2 (NSD2) in an isogenic RCH-ACV NSD2 p.E1099K mutant (9B) (AID 1645876)
[2] = Primary qHTS for inhibitors of nuclear receptor binding SET domain protein 2 (NSD2) in an RCH-ACV wild type WT cells (2C) (AID 1645877)
Also: nearly all actives have a fitted effect of over 70% in size.
Potency is read from the fitted curve at half-maximal effect.

## Cc1sc2c(c1C)C(c1ccc(Cl)cc1)=N[C@@H](CC(=O)Nc1ccc(OCCOCCOCCOCCNc3cccc4c3C(=O)N(C3CCC(=O)NC3=O)C4=O)cc1)c1nnc(C)n1-2 (stereo partly drawn)
[1]
  Potency: 4 nM (active) and 10.5 nM (active)
[2]
  Potency: 3.2 nM (active) and 14.8 nM (active)

## CCCOc1ccc(CCc2nc3cc(-c4c(C)noc4C)ccc3n2CCN2CCOCC2)cc1
[1]
  Potency: 8.33 µM (active)
[2]
  Potency: 8.33 µM (active)

## Cc1ccc(-c2ncccn2)c(C(=O)N2C[C@H](COc3ccc(F)cn3)CC[C@H]2C)c1
[1]
  Potency: inactive
[2]
  Potency: inactive

## C=C(C=O)[C@]1(O)C[C@@]2(C)C(=CC1=O)C=C[C@H](OC(=O)/C=C/C=C/[C@H](C)CC)[C@@H]2C
[1]
  Potency: 3.17 µM (active)
[2]
  Potency: 1.59 µM (active)

## COC1=CC(=O)C[C@@H](C)[C@@]12Oc1c(Cl)c(OC)cc(OC)c1C2=O
[1]
  Potency: inactive
[2]
  Potency: inactive

## CC(=O)C=C=C1C(C)(C)CC(O)CC1(C)O[C@@H]1O[C@H](CO[C@H]2OC[C@](O)(CO)[C@H]2O)[C@@H](O)[C@H](O)[C@H]1O (stereo partly drawn)
[1]
  Potency: inactive
[2]
  Potency: inactive

## O=C(/C=C/c1ccccc1O)O[C@@H]1O[C@H](CO)[C@@H](O)[C@H](O)[C@H]1O
[1]
  Potency: inactive
[2]
  Potency: inactive

## O=C(NO)c1cnc(N2CCN(S(=O)(=O)c3ccc4ccccc4c3)CC2)nc1
[1]
  Potency: 0.252 µM (active)
[2]
  Potency: 0.252 µM (active)

## C=C1C(=O)OC2/C=C(\COC(C)=O)CC/C=C(\C=O)CC(OC(=O)C(C)CC)C12 (stereo not drawn)
[1]
  Potency: 3.17 µM (active)
[2]
  Potency: 2 µM (active)

## CC(=O)OC[C@]12[C@H](OC(C)=O)C(=O)[C@@H]3[C@@H](O)[C@@]14O[C@@]3(C)COC(=O)c1cccnc1[C@@H](C)[C@H](C)C(=O)O[C@@H]([C@H](O)[C@@H]2OC(C)=O)[C@]4(C)O
[1]
  Potency: 5.41 µM (active)
[2]
  Potency: 5.41 µM (active)

## Cc1cc(-c2ncc(-c3cccnc3)cc2/C=C/c2ccccc2)cnc1-c1cccnc1
[1]
  Potency: inactive
[2]
  Potency: inactive

## Cn1cc(-c2cnn3c(N)c(Br)c(C4CCCNC4)nc23)cn1 (stereo not drawn)
[1]
  Potency: 1.18 µM (active)
[2]
  Potency: 1.05 µM (active)

## C=CCNC1=C2C[C@@H](C)C[C@H](OC)[C@H](O)[C@@H](C)/C=C(\C)[C@H](OC(N)=O)[C@@H](OC)/C=C\C=C(/C)C(=O)NC(=CC1=O)C2=O
[1]
  Potency: 3.32 µM (active)
[2]
  Potency: 2.63 µM (active)

## CC(=O)O[C@@H]1[C@@H](OC(C)=O)[C@H](C)O[C@@H](O[C@H]2[C@@H]3C=CO[C@@H](O[C@@H]4O[C@H](CO)[C@@H](O)[C@H](O)[C@H]4O)[C@@H]3[C@@]3(CO)O[C@@H]23)[C@@H]1OC(=O)/C=C/c1ccccc1
[1]
  Potency: 6.82 µM (active)
[2]
  Potency: 4.83 µM (active)

## C=C1C(=O)O[C@H]2C1CCC(C)=C1C(=O)C=C(C)[C@@]12O (stereo partly drawn)
[1]
  Potency: 20.5 µM (active)
[2]
  Potency: 12.9 µM (active)

## CC1CCCC(O)CC(=O)c2c(O)cc(O)cc2CC(=O)O1 (stereo not drawn)
[1]
  Potency: 8.01 µM (active)
[2]
  Potency: 5.05 µM (active)

## COc1cc(F)c(F)c(Nc2ccc(I)cc2F)c1NS(=O)(=O)C1(CC(O)CO)CC1 (stereo not drawn)
[1]
  Potency: 18.3 µM (active)
[2]
  Potency: 25.8 µM (active)

## COc1ccc(C2=NC(c3ccc(Cl)cc3)C(c3ccc(Cl)cc3)N2C(=O)N2CCNC(=O)C2)c(OC(C)C)c1 (stereo not drawn)
[1]
  Potency: 5.78 µM (active)
[2]
  Potency: 2.58 µM (active)

## N#Cc1ccnc(Nc2cc(C3CCN(C4COC4)CC3)cc(N3CCC(F)(F)C3)n2)c1
[1]
  Potency: 2.91 µM (active) and 934 nM (active)
[2]
  Potency: 2.59 µM (active) and 525 nM (active)

## C=C1C(=O)OC2CC(C)=C(C(C)CCCOC(C)=O)C(OC(=O)CC(C)CC)C12 (stereo not drawn)
[1]
  Potency: 7.09 µM (active)
[2]
  Potency: 7.09 µM (active)

## COc1ccc(CCO[C@@H]2O[C@H](CO[C@H]3OC[C@](O)(CO)[C@H]3O)[C@@H](OC(=O)/C=C/c3ccc(O)c(O)c3)[C@H](O[C@@H]3O[C@@H](C)[C@H](O)[C@@H](O)[C@H]3O)[C@H]2O)cc1OC
[1]
  Potency: 6.08 µM (active)
[2]
  Potency: 4.83 µM (active)

## C=C1C(=O)O[C@@H]2C[C@H](C)C3=CC(=O)[C@H](O)[C@@]3(C)C[C@H]12
[1]
  Potency: 25.8 µM (active)
[2]
  Potency: 18.3 µM (active)

## COc1cccc(-c2cc(F)ccc2C2Cc3nc(N)nc(C)c3C(=O)N2)n1 (stereo not drawn)
[1]
  Potency: 0.0525 µM (active)
[2]
  Potency: 0.059 µM (active)

## Cn1ncc(Cl)c1-c1cc(C(=O)N[C@H](CN)Cc2ccc(F)c(F)c2)oc1Cl
[1]
  Potency: 0.649 µM (active)
[2]
  Potency: 0.515 µM (active)

## CO[C@@H]1CC(OC2CCC3(C)C(CCC45CCC(C6=CC(=O)OC6)C(C)(CCC43)C5=O)C2)O[C@H](C)[C@@H]1O[C@@H]1O[C@H](CO[C@@H]2O[C@H](CO)[C@@H](O)[C@H](O)[C@H]2O)[C@@H](O)[C@H](O)[C@H]1O (stereo partly drawn)
[1]
  Potency: 1.73 µM (active)
[2]
  Potency: 3.46 µM (active)

## CCC(CC)(NC(=O)C(C)C)C(=O)N[C@@H](CCCN=C(N)N)C(=O)NC1(C(=O)NC(c2ccc(F)cc2)c2ccc(F)cc2)CCCC1
[1]
  Potency: inactive
[2]
  Potency: inactive

## COc1cc(C(C)=O)c(OC)c2c1OC(C)(C)C=C2
[1]
  Potency: inactive
[2]
  Potency: inactive

## CS(=O)(=O)c1ccc(Oc2cc(F)cc(C#N)c2)c2c1[C@H](O)C(F)(F)C2
[1]
  Potency: inactive
[2]
  Potency: inactive

## CC(O)(C(=O)O)C1CCC2(C)C1CCC1(C)C2CCC2C3(C)CCC(O)C(C)(COC4OC(CO)C(O)C(O)C4O)C3CCC21C (stereo not drawn)
[1]
  Potency: inactive
[2]
  Potency: inactive

## CS(=O)(=O)Nc1cc2occ(NC=O)c(=O)c2cc1Oc1ccccc1
[1]
  Potency: inactive
[2]
  Potency: inactive

## COc1cc(-n2cnc3cc(-c4ccc(Cl)cc4)sc3c2=O)ccc1OCCN1CCCC1
[1]
  Potency: 7.28 µM (active)
[2]
  Potency: 5.78 µM (active)

## C[C@@H]1O[C@@H](O[C@H]2[C@@H](OC(=O)[C@]34CCC(C)(C)CC3C3=CCC5[C@@]6(C)C[C@H](O)[C@H](O[C@@H]7O[C@H](CO)[C@@H](O)[C@H](O)[C@H]7O[C@@H]7OC[C@@H](O)[C@H](O)[C@H]7O)[C@@](C)(C(=O)O)C6CC[C@@]5(C)[C@]3(C)CC4)OC[C@H](O)[C@@H]2O)[C@H](O)[C@H](O)[C@H]1O[C@@H]1OC[C@@H](O)[C@H](O)[C@H]1O (stereo partly drawn)
[1]
  Potency: 1.54 µM (active)
[2]
  Potency: 2.18 µM (active)

## COC(CCc1ccc(O)cc1)CC(=O)CCc1ccc(O)cc1 (stereo not drawn)
[1]
  Potency: 5.67 µM (active)
[2]
  Potency: 8.98 µM (active)

## C/C=C(\C)C(=O)OC1C[C@@]2(COC(C)=O)O[C@H]2/C=C\[C@@]2(C)O[C@@H]2[C@H]2OC(=O)C(COC(C)=O)=C12 (stereo partly drawn)
[1]
  Potency: 8.93 µM (active)
[2]
  Potency: 5.63 µM (active)

## C=C1C(=O)O[C@H]2/C=C(/C)[C@@H](OC(C)=O)C/C=C(\C)C[C@@H](OC(=O)/C(=C/C)COC(=O)/C(=C/C)CO)[C@@H]12
[1]
  Potency: 1.78 µM (active)
[2]
  Potency: 1.12 µM (active)

## C=C1CC(=O)C2OC2(C)CC2OC(=O)C(=C)C2C(O)C1OC(=O)/C(C)=C\C (stereo not drawn)
[1]
  Potency: 3.19 µM (active)
[2]
  Potency: 2.01 µM (active)

## C/C(=C/C=C\C=C\Cc1cnco1)[C@@H](O)C(C)(C)C(N)=O
[1]
  Potency: inactive
[2]
  Potency: inactive

## CCc1c[nH]c2ncnc(N3CC[C@](N)(CNC(=O)c4ccc(F)cc4F)C3)c12
[1]
  Potency: 1.63 µM (active)
[2]
  Potency: 3.65 µM (active)

## COc1ccc(CCc2nc3cc(-c4c(C)noc4C)ccc3n2CC(C)N2CCOCC2)cc1Cl (stereo not drawn)
[1]
  Potency: 2.3 µM (active)
[2]
  Potency: 2.58 µM (active)

## O=S(=O)(c1ccccc1)N(CC(F)(F)F)c1ccc(C(O)(C(F)(F)F)C(F)(F)F)cc1
[1]
  Potency: 23 µM (active)
[2]
  Potency: 23 µM (active)

## COc1cc(CCO)ccc1O[C@@H]1O[C@H](CO)[C@@H](O)[C@H](O)[C@H]1O
[1]
  Potency: inactive
[2]
  Potency: inactive

## C1=Cc2ccccc2C(=C2CCN(CCCCc3nn[nH]n3)CC2)c2ccccc21
[1]
  Potency: inactive
[2]
  Potency: inactive

## C#CCCCn1cc(-c2cccc3c2N[C@H](C)CC(=O)N3)cn1
[1]
  Potency: 23 µM (active)
[2]
  Potency: 14.5 µM (active)

## COc1ccc(-n2c(SCCCN3C(=O)c4cccc5cccc(c45)C3=O)nnc2-c2ccncc2)cc1
[1]
  Potency: inactive
[2]
  Potency: inactive

## CC(C)/C=C1\NC(=O)C(C(C)C)n2c1nc1ccccc1c2=O (stereo not drawn)
[1]
  Potency: inactive
[2]
  Potency: inactive

## Cc1ccc(C(C)C)c(O[C@@H]2O[C@H](CO)[C@@H](O)[C@H](O)[C@H]2O)c1
[1]
  Potency: inactive
[2]
  Potency: inactive

## CCC/C=C\C=C/CCc1cc(O)c([C@@H]2O[C@H](CO)[C@@H](O)[C@H](O)[C@H]2O)c(O)c1C(=O)OC
[1]
  Potency: inactive
[2]
  Potency: inactive

## C=C1CC2OC(=O)C(=C)C2C(O)/C=C(\C)CCC1O (stereo not drawn)
[1]
  Potency: 18.3 µM (active)
[2]
  Potency: 16.3 µM (active)

## COCCNCc1ccc(-c2cc3nccc(Oc4ccc(NC(=O)C5(C(=O)Nc6ccc(F)cc6)CC5)cc4F)c3s2)nc1
[1]
  Potency: 2.9 µM (active)
[2]
  Potency: 2.63 µM (active)

## C=C1C(=O)O[C@@H]2C[C@H](C)[C@@H]3CC(=O)C(C)=C3C[C@H]12
[1]
  Potency: 4.59 µM (active)
[2]
  Potency: 2.58 µM (active)

## C/C1=C\[C@@H](C)C[C@@H](C)[C@@H](Cc2cnco2)OC(=O)/C(C)=C/[C@@H](C)C[C@@H](C)[C@@H](Cc2cnco2)OC1=O
[1]
  Potency: 1.78 µM (active)
[2]
  Potency: 3.17 µM (active)

## COC1CC(O[C@H]2CC[C@]3(C)C4CC[C@]5(C)C(C6=CC(=O)OC6)=CCC56OC46CC[C@@H]3C2)OC(C)C1O[C@@H]1O[C@H](CO[C@@H]2O[C@H](CO)[C@@H](O)[C@H](O)[C@H]2O)[C@@H](O)[C@H](O)[C@H]1O (stereo partly drawn)
[1]
  Potency: 1.54 µM (active)
[2]
  Potency: 2.75 µM (active)

## COc1cc(O)c2c(c1)/C=C/C[C@H](O)[C@H](O)C(=O)/C=C\C[C@H](C)OC2=O
[1]
  Potency: 2.06 µM (active) and 2.58 µM (active)
[2]
  Potency: 1.46 µM (active) and 1.83 µM (active)

## CCC(C)C(=O)O[C@H]1[C@@H](OC(=O)c2ccoc2)C[C@](C)(O)[C@]23OC(C)(C)[C@H](C[C@H](OC(=O)c4ccoc4)[C@]12COC(C)=O)[C@H]3OC(C)=O (stereo partly drawn)
[1]
  Potency: inactive
[2]
  Potency: inactive
